Test systems include SR leukemia; RPMI-8226 leukemia; OVCAR-8 ovarian; OVCAR-5 ovarian; OVCAR-4 ovarian; SK-OV-3 ovarian; IGROV1 ovarian; OVCAR-3 ovarian; HS 578T breast; NCI/ADR-RES ovarian.
Holding throughout (experiment): NCI-60 one-dose screen, 48 h (100 = growth as untreated, 0 = no growth, -100 = all killed)

Where “and” joins values, the source holds several entries; their conditions need not be identical. Identical values can stand only once. Compounds without any hit were thinned out: in the full panel of roughly 83,000, 20% have a hit.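 Treatment: one concentration, 48 hours, 96-well format. Scoring: percent growth, with anything below 10 considered active.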 Values without a mark were called inactive. Calls of active or inactive are those of the source.

`CCC(O)c1ccccc1` (configuration not stated): the growth is 100% and 94.1% with SR leukemia (10 µM unless noted); 192% in the assay on RPMI-8226 leukemia (10 µM unless noted); 101% and 96.1% in the assay on OVCAR-8 ovarian (10 µM unless noted); 106% and 108% in the assay on OVCAR-5 ovarian (10 µM unless noted); 103% and 107% in the assay with OVCAR-4 ovarian (10 µM unless noted); 121% and 105% with SK-OV-3 ovarian (10 µM unless noted). For the same compound, the growth was 109% and 108% in the assay with IGROV1 ovarian (10 µM unless noted); 112% and 109% with OVCAR-3 ovarian (10 µM unless noted); 81.8% and 93.6% with HS 578T breast (10 µM unless noted); 112% and 118% in the assay on NCI/ADR-RES ovarian (10 µM unless noted).

With `Cc1ccc(S(=O)(=O)NCN2C(=O)c3ccccc3C2=O)cc1`, the growth is 101% in the assay on SR leukemia (10 µM unless noted); 103% with RPMI-8226 leukemia (10 µM unless noted); 108% in the assay on OVCAR-8 ovarian (10 µM unless noted); 110% with OVCAR-5 ovarian (10 µM unless noted); 96.7% in the assay with OVCAR-4 ovarian (10 µM unless noted); 98.4% in the assay on SK-OV-3 ovarian (10 µM unless noted). Besides, the growth in the assay on IGROV1 ovarian (10 µM unless noted) was 107%; in the assay on OVCAR-3 ovarian (10 µM unless noted), 113%; with HS 578T breast (10 µM unless noted), 108%; in the assay with NCI/ADR-RES ovarian (10 µM unless noted) it was 110%.

In the case of `Cc1ccc(S(=O)(=O)Nc2ccc3cc([N+](=O)[O-])ccc3c2[N+](=O)[O-])cc1`, the growth with SR leukemia (10 µM unless noted) was 91.8% and 64.3%; in the assay on RPMI-8226 leukemia (10 µM unless noted), 51.6% and 38.2%; in the assay with OVCAR-8 ovarian (10 µM unless noted), 81.3% and 96.4%; with OVCAR-5 ovarian (10 µM unless noted), 96.9% and 106%; with OVCAR-4 ovarian (10 µM unless noted) it was 81.4% and 106%; in the assay with SK-OV-3 ovarian (10 µM unless noted) it was 78% and 103%. The growth was 75.1% and 88.1% in the assay with IGROV1 ovarian (10 µM unless noted); 46% and 98.9% in the assay with OVCAR-3 ovarian (10 µM unless noted); 77.3% and 94.7% with HS 578T breast (10 µM unless noted); 79.5% and 105% in the assay with NCI/ADR-RES ovarian (10 µM unless noted).

Take `S=C(S)N1CCCC1`: the growth in the assay with SR leukemia (10 µM unless noted) is 65.2% and 83.6%; in the assay on RPMI-8226 leukemia (10 µM unless noted), 93% and 91.3%; in the assay with OVCAR-8 ovarian (10 µM unless noted), 106% and 94.1%; in the assay on OVCAR-5 ovarian (10 µM unless noted), 112% and 113%; in the assay with OVCAR-4 ovarian (10 µM unless noted), 117% and 96.8%; in the assay with SK-OV-3 ovarian (10 µM unless noted), 116% and 112%. Also, the growth is 58.9% and 56.5% in the assay on IGROV1 ovarian (10 µM unless noted); 69.5% and 100% in the assay with OVCAR-3 ovarian (10 µM unless noted); 106% in the assay on HS 578T breast (10 µM unless noted); 107% and 99.1% in the assay with NCI/ADR-RES ovarian (10 µM unless noted).

On to `Cc1[nH]c(-c2nc3ccccc3[nH]2)c(C)c1C(=O)NC(C)C1CCCCC1` (configuration not stated), for which the growth in the assay with SR leukemia (10 µM) was 69%; in the assay on SR leukemia (100 µM), -44.3% (active); in the assay on RPMI-8226 leukemia (10 µM unless noted), -65.3% [100 µM] (active); in the assay with OVCAR-8 ovarian (10 µM), 96.9%; in the assay on OVCAR-8 ovarian (100 µM), -61.5% (active); in the assay with OVCAR-5 ovarian (10 µM), 94%. For the same compound, the growth in the assay with OVCAR-5 ovarian (100 µM) is -95.4% (active); in the assay with OVCAR-4 ovarian (10 µM), 92.1%; in the assay on OVCAR-4 ovarian (100 µM) it was -84.1% (active); in the assay on IGROV1 ovarian (10 µM) it was 90.9%; in the assay on IGROV1 ovarian (100 µM), -67.8% (active); in the assay on OVCAR-3 ovarian (10 µM) it was 90%. In addition, the growth in the assay on OVCAR-3 ovarian (100 µM) was -86.9% (active); in the assay on HS 578T breast (10 µM) it was 82.8%; with HS 578T breast (100 µM) it was -39% (active); in the assay with NCI/ADR-RES ovarian (10 µM) it was 85.5%; in the assay with NCI/ADR-RES ovarian (100 µM), -79.7% (active).

For the compound `CC#C[C@]1(O)CC[C@H]2[C@@H]3CCC4=CC(=O)CCC4=C3[C@@H](c3ccc4c(c3)OCO4)C[C@@]21C`, the growth is 60.8% with SR leukemia (10 µM); -20.8% (active) in the assay with SR leukemia (100 µM); 69.6% in the assay on RPMI-8226 leukemia (10 µM); -35% (active) in the assay with RPMI-8226 leukemia (100 µM); 81.6% in the assay on OVCAR-8 ovarian (10 µM); -13.6% (active) in the assay on OVCAR-8 ovarian (100 µM). Further, the growth with OVCAR-5 ovarian (10 µM) was 109%; with OVCAR-5 ovarian (100 µM), 14.3%; with OVCAR-4 ovarian (10 µM), 80.9%; in the assay on OVCAR-4 ovarian (100 µM), 8.93% (active); in the assay with SK-OV-3 ovarian (10 µM), 87.8%; in the assay on SK-OV-3 ovarian (100 µM), -5.43% (active). In addition, the growth in the assay with IGROV1 ovarian (10 µM) was 86.1%; in the assay on IGROV1 ovarian (100 µM), 2.61% (active); in the assay with OVCAR-3 ovarian (10 µM) it was 78%; with OVCAR-3 ovarian (100 µM) it was -40.2% (active); in the assay on HS 578T breast (10 µM) it was 79%; with HS 578T breast (100 µM), 0.161% (active). Also, the growth was 76.7% in the assay on NCI/ADR-RES ovarian (10 µM) and -15.3% (active) with NCI/ADR-RES ovarian (100 µM).

For the compound `O=C1NC(=O)C2(CCc3ccccc32)N1` (configuration not stated), the growth is 111% and 95.6% in the assay with SR leukemia (10 µM unless noted); 106% and 95.6% in the assay with RPMI-8226 leukemia (10 µM unless noted); 110% and 102% in the assay with OVCAR-8 ovarian (10 µM unless noted); 108% and 78.7% in the assay on OVCAR-5 ovarian (10 µM unless noted); 103% and 108% with OVCAR-4 ovarian (10 µM unless noted); 114% and 101% in the assay on SK-OV-3 ovarian (10 µM unless noted). The growth with IGROV1 ovarian (10 µM unless noted) was 119% and 106%; with OVCAR-3 ovarian (10 µM unless noted), 99.5% and 114%; in the assay on HS 578T breast (10 µM unless noted), 121%; in the assay with NCI/ADR-RES ovarian (10 µM unless noted), 109% and 92.5%.

As to `N#C/C(=C1C=C/C(=N/O)C(Br)=C/1)c1ccccc1`, the growth with SR leukemia (10 µM unless noted) was 7.83% (active); with RPMI-8226 leukemia (10 µM unless noted), 6.28% (active); with OVCAR-8 ovarian (10 µM unless noted), 1.66% (active); in the assay on OVCAR-5 ovarian (10 µM unless noted) it was 52.2%; with OVCAR-4 ovarian (10 µM unless noted) it was 42.1%; in the assay on SK-OV-3 ovarian (10 µM unless noted), 29.1%. Moreover, the growth is 4.78% (active) in the assay with IGROV1 ovarian (10 µM unless noted), -3.84% (active) with OVCAR-3 ovarian (10 µM unless noted), 42.6% in the assay with HS 578T breast (10 µM unless noted) and 9.55% (active) in the assay on NCI/ADR-RES ovarian (10 µM unless noted).

On to `S=C1SCN(Cc2ccccc2)CN1Cc1ccccc1`, for which the growth in the assay with SR leukemia (10 µM unless noted) was 52.9%; with RPMI-8226 leukemia (10 µM unless noted), 17%; with OVCAR-8 ovarian (10 µM unless noted) it was 93.3%; in the assay with OVCAR-5 ovarian (10 µM unless noted), 93.2%; with OVCAR-4 ovarian (10 µM unless noted), 86.4%; in the assay on SK-OV-3 ovarian (10 µM unless noted) it was 103%. For the same compound, the growth in the assay with IGROV1 ovarian (10 µM unless noted) was 34.5%; in the assay on OVCAR-3 ovarian (10 µM unless noted), 32.4%; in the assay with HS 578T breast (10 µM unless noted), 90.4%; with NCI/ADR-RES ovarian (10 µM unless noted), 73.6%.

For the origin of these results see PubChem BioAssay (NCI).
